Test systems include T-47D breast; BT-549 breast; MDA-MB-435 melanoma; SW-620 colon; MCF7 breast; HCT-116 colon; HCC-2998 colon; KM12 colon.
What all share (experiment): NCI-60 one-dose screen, 48 h (100 = growth as untreated, 0 = no growth, -100 = all killed)
Holding throughout (details): 10 µM unless noted

About 83,000 compounds went through this panel and 20% of them were active in at least one assay; those are over-represented in the sample as a whole.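 Assay: single dose, 48 h. Readout: percent growth (0 = no net growth; negative = cell death). Active: <10.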 Unmarked numbers belong to inactive results. The source made the active and inactive calls.

Consider `O=C(CN1CCCCC1)Nc1ccc2oc(=O)ccc2c1`, for which the growth in the test on T-47D breast is 103%; in the test on BT-549 breast, 107%; in the test on MDA-MB-435 melanoma, 113%; in the test on SW-620 colon, 97.9%; with MCF7 breast it was 96%; in the test with HCT-116 colon, 101%. The growth is 110% in the test on HCC-2998 colon and 104% in the test with KM12 colon.
For `COc1cc(-c2nn(-c3ccc(C(=O)O)cc3)cc2C(=O)O)ccc1O`, the growth with T-47D breast is 93.2%; in the test with BT-549 breast, 70.3%; in the test on MDA-MB-435 melanoma, -5.36% (active); in the test with SW-620 colon, 32.1%; with MCF7 breast, 35.3%; with HCT-116 colon, 86.6%. The results for the growth in the test with HCC-2998 colon and in the test on KM12 colon were 91.3% and 42.5%, respectively.
With `COc1cc(C(=O)/C=C/c2cccnc2Nc2ccc(Cl)cc2)cc(OC)c1OC`, the growth was -67.3% (active) in the test with T-47D breast; -19.1% (active) in the test on BT-549 breast; -58% (active) in the test with MDA-MB-435 melanoma; -71.5% (active) with SW-620 colon; -54.4% (active) in the test with MCF7 breast; -55.7% (active) with HCT-116 colon. Besides, the figures for the growth in the test on HCC-2998 colon and in the test on KM12 colon were -84.3% (active) and -86.8% (active), respectively.
On to `Cn1cc(C(=O)c2nc(-c3c[nH]c4ccc(F)cc34)no2)c2cc(F)ccc21`, for which the growth is 92.1% in the test on T-47D breast; 92.5% in the test on BT-549 breast; 64% in the test on MDA-MB-435 melanoma; 87.9% in the test on SW-620 colon; 58.1% with MCF7 breast; 99.8% in the test on HCT-116 colon. Further, the growth in the test on HCC-2998 colon is 97.4%; in the test with KM12 colon, 79.2%.
For the molecule `O=[N+]([O-])c1ccccc1/C=N\NC(=S)N/N=C/c1ccccc1[N+](=O)[O-]`, the growth in the test with T-47D breast is 61%; in the test on BT-549 breast it was 47.4%; with MDA-MB-435 melanoma, -1.94% (active); in the test on SW-620 colon, 23.9%; in the test on MCF7 breast it was 58.9%; in the test on HCT-116 colon, 18.9%. Moreover, the growth with HCC-2998 colon was 73.5%; in the test on KM12 colon, 17%.
For the molecule `O=c1cc(CSc2nnc(-c3ccc(F)cc3)o2)c2ccc3ccccc3c2o1`, the growth is 100% in the test on T-47D breast; 111% in the test with BT-549 breast; 106% in the test with MDA-MB-435 melanoma; 94.5% with SW-620 colon; 93.5% in the test with MCF7 breast; 93.2% in the test on HCT-116 colon. The growth in the test with HCC-2998 colon was 95.4%; with KM12 colon it was 100%.
As for `COc1ccc(-c2nc3cc(C(=O)Nc4cc(OC)c(OC)c(OC)c4)ccc3n2C2CCCCC2)cc1`, the growth in the test with T-47D breast is 97.4%; in the test with BT-549 breast it was 94.6%; in the test on MDA-MB-435 melanoma, 46%; in the test with SW-620 colon, 92.5%; in the test with MCF7 breast it was 91.2%; in the test on HCT-116 colon, 93.5%. Further, the growth in the test with HCC-2998 colon was 104%; in the test with KM12 colon it was 91.9%.
For `Cn1c(=O)[nH]c(=O)c2nc(CCC(=O)NCCC(=O)O)c(=O)[nH]c21`, the growth is 98.8% with T-47D breast; 105% with BT-549 breast; 101% with MDA-MB-435 melanoma; 101% with SW-620 colon; 103% in the test on MCF7 breast; 109% in the test with HCT-116 colon. Further, the growth was 98.3% in the test with HCC-2998 colon and 102% with KM12 colon.
In the case of `c1ccc(CCNc2ncnc3[nH]ncc23)cc1`, the growth with T-47D breast was 79.3%; in the test on BT-549 breast, 97.7%; with MDA-MB-435 melanoma, 112%; with SW-620 colon it was 113%; in the test on MCF7 breast, 130%; in the test with HCT-116 colon it was 98.3%. Further, the growth with HCC-2998 colon was 115%; in the test with KM12 colon it was 109%.
For `CCN(CC)c1ccc(/C=N\NC(=O)/C=C/C=C/c2ccc3c(c2)OCO3)c(O)c1`, the growth with T-47D breast is 26.3%; in the test with BT-549 breast, 51.8%; in the test with MDA-MB-435 melanoma it was 48.9%; in the test on SW-620 colon it was 32.3%; in the test on MCF7 breast, 19.5%; in the test on HCT-116 colon, 7.86% (active). In addition, the values for the growth with HCC-2998 colon and in the test with KM12 colon were 54% and 30.2%, respectively.
For the molecule `CC1=C/C(=C(\c2ccc(N(C)C)cc2)c2ccc([N+](C)(C)C)cc2)C=CC1=[N+](C)C`, the growth in the test with T-47D breast was 52.2%; with BT-549 breast it was 96.1%; with MDA-MB-435 melanoma, 78.4%; in the test with SW-620 colon, 66.5%; with MCF7 breast it was 59.9%; with HCT-116 colon, 36.1%. The growth was 77.3% in the test with HCC-2998 colon and 61.4% in the test on KM12 colon.
Turning to `O=C1/C(=C/c2ccccc2O)N=C2SCCCN12`, the growth is 84.5% with T-47D breast; 98% in the test with BT-549 breast; 96.6% with MDA-MB-435 melanoma; 89.3% in the test with SW-620 colon; 92.2% with MCF7 breast; 95.5% in the test with HCT-116 colon. In addition, the growth in the test on KM12 colon was 90.2%.
Consider `NCCNc1nc(Nc2ccc(-c3nc4ccccc4[nH]3)cc2)c2cn[nH]c2n1`, for which the growth with T-47D breast is 60.8%; with BT-549 breast, 80.2%; in the test on MDA-MB-435 melanoma, 94%; in the test on SW-620 colon, 28.4%; with MCF7 breast, 39.2%; in the test on HCT-116 colon, 14.9%. Moreover, in the test with KM12 colon, the growth was 25.2%.
In the case of `N#C/C(=C\c1ccc(-c2cc(C(F)(F)F)ccc2Cl)o1)c1nc(-c2ccco2)cs1`, the growth is 80.1% in the test on T-47D breast; 114% in the test with BT-549 breast; 102% in the test on MDA-MB-435 melanoma; 103% in the test with SW-620 colon; 45.3% in the test on MCF7 breast; 104% with HCT-116 colon. Further, the growth in the test on HCC-2998 colon is 104%; in the test with KM12 colon it was 99.9%.

The values above are taken from PubChem BioAssay (NCI).
